Shown are actives, neighbours in structure and some others; about 4.1% of the full set was active somewhere.
DAX1 inh-1 = DAX1 (NR0B1) inhibitors, primary screen, cell-based, HEK293, Gal4-DAX1, luciferase luminescence; HEK293 Gal4-DAX1 luciferase reporter; inhibition, % at 6.75 µM; 340,000 tested, 0.99% active; AID 504766, 2011; Nuclear receptor subfamily 0 group B member 1 (Homo sapiens), P51843;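 active means inhibition above the mean over all tested compounds plus 3 SD, cut at about 4.2% in these data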;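 further: 0% = DAX1-transfected cells with DMSO and 100% = empty-vector control cells with DMSO; inhibition shows as a rise in luminescence from relieved DAX1 repression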
Target sequence (P51843 207-470 limits assumed): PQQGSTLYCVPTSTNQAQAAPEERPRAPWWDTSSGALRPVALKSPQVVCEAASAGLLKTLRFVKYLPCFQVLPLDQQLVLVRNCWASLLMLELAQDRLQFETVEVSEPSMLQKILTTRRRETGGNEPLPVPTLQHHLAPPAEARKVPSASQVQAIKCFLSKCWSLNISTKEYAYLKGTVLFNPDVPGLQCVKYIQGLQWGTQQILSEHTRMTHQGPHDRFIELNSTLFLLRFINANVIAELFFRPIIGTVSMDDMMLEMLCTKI
hcDAF12 agonist = H. contortus DAF-12 nuclear receptor activators, primary screen, cell-based, luminescence, HEK293, lit1-tk-luc reporter; HEK293 hcDAF-12 lit1-tk-luc reporter; 0% DMSO, 100% Δ7-dafachronic acid; activation, % at 6.8 µM; 370,000 tested, 1.4% active;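 active means activation above the mean of all tested compounds plus 3 SD, cut at about 5.5% in these data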;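 further: 100% = response to 3 µM Δ7-dafachronic acid high control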
ssDAF12 agonist = S. stercoralis DAF-12 nuclear receptor activators, primary screen, cell-based, luminescence, HEK293, GRIP1 co-expression, lit1-tk-luc. HEK293 ssDAF-12/GRIP1 lit1-tk-luc reporter; % of 3 µM dafachronic acid response. activation, % at 6.8 µM. AID 652126, 2013. 370,000 tested, 1% active;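 active means activation above the mean over all tested compounds plus 3 SD, cut at about 0.9% in these data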;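 further: 0% = DMSO-only wells and 100% = 3 µM delta7-dafachronic acid wells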
DAX1 inh-2 = DAX1 (NR0B1) inhibitors on StAR promoter, primary screen, cell-based, luminescence, SF-1 (NR5A1), full-length DAX-1 | HEK293T StAR-luciferase reporter, SF-1/DAX-1 repression relief | inhibition, % at 6.8 µM | 370,000 tested, 1.1% active;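 active means inhibition above the mean over all tested compounds plus 3 SD, cut at about 3.6% in these data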;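 further: 0% = DAX-1 cells with DMSO and 100% = cells lacking DAX-1 with DMSO; higher inhibition means more luminescence from relief of DAX-1 repression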
hgDAF12 agonist = H. glycines DAF-12 receptor agonists, primary screen, cell-based, luminescence, HEK293, GAL4 fusion, UAS-luciferase | Nuclear hormone receptor DAF-12 (Heterodera glycines), GAL4 fusion | HEK293 GAL4-hgDAF12 UAS-luciferase reporter, agonist luminescence; normalized to butyrate control | activation, % at 6.8 µM | 370,000 tested, 1.8% active;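 active means activation above a cutoff set at the mean of all screened compounds plus 3 SD, cut at about 10% in these data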;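 further: 0% = DMSO wells and 100% = sodium butyrate wells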
* hit, by the source's call; / = no result given.

SMILES	DAX1 inh-1	hcDAF12 agonist	ssDAF12 agonist	DAX1 inh-2	hgDAF12 agonist
CC(C)(C)CC(=O)Nc1cccc(-c2cn3cccnc3n2)c1	4.0	4.7	-0.8	2.4	10.5*
Cc1ccc(C(=O)NCCC(=O)N2CCCC2)cc1	6.1*	5.2	0.6	0.6	13.1*
O=C(CSc1ccccn1)N/N=C/c1c[nH]c2ccccc12	-0.7	5.8*	-0.8	-0.4	0.9
COc1ccc(Cl)cc1-c1nc(SCC(=O)NC(C)C(C)C)n[nH]1 (stereo unspecified)	7.3*	-0.8	-1.6	0.1	0.4
O=C1CCC(C(=O)NCCN2C(=O)S/C(=C\c3cccnc3)C2=O)=NN1	-0.4	-0.9	1.2*	0.1	1.0
COc1ccc(-c2ccc(SCC(=O)N3CCOCC3)nn2)cc1	0.5	0.2	-0.6	0.7	4.2
COc1ccc(CNC(=O)c2sc3nc(C)c(Cl)c(C)c3c2N)cc1	/	-1.9	-1.2	-0.1	-1.4
CC1CN(S(=O)(=O)c2ccc(C(=O)Nc3ccc(S(=O)(=O)Nc4nccs4)cc3)cc2)CC(C)O1 (stereo unspecified)	3.1	1.5	-0.6	1.8	-1.8
COCc1cc(C)n(CC(=O)N/N=C/c2ccc(-c3ccc(Cl)c(C(=O)O)c3)o2)c(=O)c1C#N	1.0	1.3	0.9*	0.4	-1.0
c1ccc2c(c1)NC1(CCCCC1)n1c-2nc2ccccc21	0.8	3.7	-0.7	1.5	10.6*
Cc1ccccc1CN1CCCCC(NC(=O)Nc2cccc(F)c2)C1=O (stereo unspecified)	/	-4.5	-1.2	-2.4	-1.6
O=c1ccc2nc3ccccc3sc-2c1	/	-0.4	0.0	-2.8	-2.8
CC(C)N1CCc2c(sc(NC(=O)c3nc4ccccc4s3)c2C(N)=O)C1	-2.0	-3.1	-1.4	-2.8	-9.0
C/C(=N\NC(=O)c1nn(C)cc1Br)c1cccc(NC(=O)C(C)(C)C)c1	3.9	0.5	0.0	0.9	8.4
CC(C)(C)c1ccc(-c2nnc3n2N=C(c2ccc(Cl)cc2)CS3)cc1	/	-0.2	-1.9	-1.2	0.4
O=c1oc(-c2ccc(Br)cc2)nc2ccccc12	2.9	2.7	0.9*	1.2	7.3
Cc1[nH]c2ccccc2c1CC(=O)Nc1ccc(Nc2ccncc2)cc1	/	4.7	2.1*	-1.6	3.0
CCN(C(=O)CSC1=Nc2ccccc2C2CC=NN12)C1CCS(=O)(=O)C1 (stereo unspecified)	0.7	5.8*	0.6	0.9	3.0
COc1ccccc1OCc1ccc(C(=O)NC2CCCCC2)o1	0.8	-1.4	-1.0	-0.2	3.2
CNC(=O)c1c(Cl)cnn1-c1ccc(C)cc1	0.5	3.0	0.2	1.5	11.8*
COc1ccc(S(=O)(=O)N2CCN(C(=O)c3ccccc3Cc3ccccc3)CC2)cc1OC	0.3	0.5	-0.8	0.8	-2.9
Cc1ccc(-c2cc(C(=O)NC3CCCC3)no2)cc1	0.7	2.5	-0.1	2.7	12.8*
S=C(NCCCN1CCOCC1)Nc1ccc(-c2nc3ccccc3[nH]2)cc1	0.5	-1.9	-1.7	-2.0	1.7
O=C(CSc1nnc2c3ccccc3c3ccccc3c2n1)Nc1ccccc1F	0.1	5.8*	-0.7	0.3	-0.3
Cc1nn(-c2ccc(Cl)c(Cl)c2)c(=O)c2ccccc12	0.3	3.6	-0.1	0.5	5.3
SMILES	DAX1 inh-1	hcDAF12 agonist	ssDAF12 agonist	DAX1 inh-2	hgDAF12 agonist
Cc1cc(NC(=O)c2ccoc2C)ccc1Br	2.1	3.3	-0.3	3.7*	9.4
CCCCOc1ccc(-c2[nH]ncc2C=O)cc1	5.1*	3.6	0.1	1.1	12.9*
CN(C)CCCN(C(=O)c1cc(Cl)sc1Cl)c1nc2cc3c(cc2s1)OCO3	1.1	3.3	0.2	4.1*	3.4
N#CCC[C@H]1CC[C@]2(CCCN(C(=O)C3CCCCC3)C2)O1	/	-0.5	-1.1	-0.9	1.7
COc1cc(NC(=O)Nc2cccn3nc(COCCO)nc23)cc(OC)c1OC	/	-1.2	-1.9	0.2	1.9
CC1CN(S(=O)(=O)c2cc(C(=O)NCCC3=CCCCC3)ccc2Cl)CC(C)O1 (stereo unspecified)	-0.8	0.8	-0.6	3.8*	6.2
CCc1ccc2nc(N)sc2c1	6.4*	1.8	-0.4	2.5	10.8*
CC(C)NC(=O)C1(C)CCN1C(=O)c1ccccc1F (stereo unspecified)	/	1.3	-1.0	0.7	-1.6
CCc1ccc(OCc2cnc(Cl)s2)cc1	4.4*	1.6	-1.5	0.9	-0.6
C/C(=N\Nc1ccc(S(N)(=O)=O)cc1[N+](=O)[O-])c1ccccc1O	0.9	-0.5	-1.2	-0.5	-1.8
O=C(Nc1ccc(N2CCCC2)cc1)c1ccc(Br)cc1	2.1	-0.2	-0.5	0.0	-3.5
CCCCOc1ccc(C2CCC(C(C)=O)C(C)C2)cc1 (stereo unspecified)	4.7*	0.1	-1.0	0.5	4.6
O=C(O)COc1ccccc1/C=N/NC(=O)CSc1nnc(SCc2ccc(Cl)cc2)s1	1.4	0.1	-0.8	0.6	1.0
Cc1cccc(N2CCN(C(C(=O)NCc3ccccc3)c3ccc(F)cc3)CC2)c1C (stereo unspecified)	/	0.6	-0.7	0.7	3.6
COC(=O)c1ccc(N2CCN(CC(=O)c3ccc(C)cc3)CC2)c([N+](=O)[O-])c1	1.1	6.0*	-0.2	-0.2	3.6
CC[n+]1ccc(/C=C2\Sc3ccccc3N2CCCS(=O)(=O)[O-])c2ccccc21	-0.1	3.6	1.2*	-0.1	-1.2
Cc1nc(Cl)sc1C(=O)Nc1ccc(F)cc1	1.2	0.0	-0.5	0.1	-0.6
O=C(O)Cn1c2c(c3ccccc31)CSc1ccc(Cl)cc1-2	1.5	7.5*	0.8	-0.3	1.4
CC(C)(C)C(=O)OC12CCCN(C1)/C(=C/c1ccc(Cl)cc1)C2 (stereo unspecified)	/	1.6	-1.0	1.3	-1.4
COc1cc(NC(=O)c2ccccc2)c(OC)cc1Cl	0.0	5.8*	0.5	-0.4	4.0
O=C1c2ccccc2C(=O)N1c1ccccc1	5.2*	-2.1	-1.6	0.0	0.8
O=C1NCCOc2ccccc21	/	0.2	-1.4	1.1	1.4
